Measured values: PubChem BioAssay
“And” between values parts separate entries of the source, which are not always exact repeats. Equal entries are not always repeated.

Assays:
[1] = tested on: Botulinum neurotoxin type F light chain protease (Clostridium botulinum); assay: Clostridium botulinum type F light chain protease inhibitors, microsphere substrate cleavage, validation (AID 588459); details: multiplex microsphere protease substrate cleavage assay, flow cytometry; at 10 µM; hits give high values
[2] = biological target: Botulinum neurotoxin type A (Clostridium botulinum) (UniProt P0DPI0); assay: BoNT/A light chain protease inhibitors, biochemical, multiplex microsphere flow cytometry, validation set (AID 588460); details: at 10 µM, hits give high values
[3] = biological target: Lethal factor (Bacillus anthracis) (UniProt P15917); assay: Bacillus anthracis lethal factor inhibition, microsphere flow cytometry protease assay, validation at 10 µM (AID 588461); details: multiplex microsphere protease cleavage assay, hits give high values

Measured: inhibition

Sequence of Botulinum neurotoxin type A (Clostridium botulinum) (P0DPI0 whole entry, looked up): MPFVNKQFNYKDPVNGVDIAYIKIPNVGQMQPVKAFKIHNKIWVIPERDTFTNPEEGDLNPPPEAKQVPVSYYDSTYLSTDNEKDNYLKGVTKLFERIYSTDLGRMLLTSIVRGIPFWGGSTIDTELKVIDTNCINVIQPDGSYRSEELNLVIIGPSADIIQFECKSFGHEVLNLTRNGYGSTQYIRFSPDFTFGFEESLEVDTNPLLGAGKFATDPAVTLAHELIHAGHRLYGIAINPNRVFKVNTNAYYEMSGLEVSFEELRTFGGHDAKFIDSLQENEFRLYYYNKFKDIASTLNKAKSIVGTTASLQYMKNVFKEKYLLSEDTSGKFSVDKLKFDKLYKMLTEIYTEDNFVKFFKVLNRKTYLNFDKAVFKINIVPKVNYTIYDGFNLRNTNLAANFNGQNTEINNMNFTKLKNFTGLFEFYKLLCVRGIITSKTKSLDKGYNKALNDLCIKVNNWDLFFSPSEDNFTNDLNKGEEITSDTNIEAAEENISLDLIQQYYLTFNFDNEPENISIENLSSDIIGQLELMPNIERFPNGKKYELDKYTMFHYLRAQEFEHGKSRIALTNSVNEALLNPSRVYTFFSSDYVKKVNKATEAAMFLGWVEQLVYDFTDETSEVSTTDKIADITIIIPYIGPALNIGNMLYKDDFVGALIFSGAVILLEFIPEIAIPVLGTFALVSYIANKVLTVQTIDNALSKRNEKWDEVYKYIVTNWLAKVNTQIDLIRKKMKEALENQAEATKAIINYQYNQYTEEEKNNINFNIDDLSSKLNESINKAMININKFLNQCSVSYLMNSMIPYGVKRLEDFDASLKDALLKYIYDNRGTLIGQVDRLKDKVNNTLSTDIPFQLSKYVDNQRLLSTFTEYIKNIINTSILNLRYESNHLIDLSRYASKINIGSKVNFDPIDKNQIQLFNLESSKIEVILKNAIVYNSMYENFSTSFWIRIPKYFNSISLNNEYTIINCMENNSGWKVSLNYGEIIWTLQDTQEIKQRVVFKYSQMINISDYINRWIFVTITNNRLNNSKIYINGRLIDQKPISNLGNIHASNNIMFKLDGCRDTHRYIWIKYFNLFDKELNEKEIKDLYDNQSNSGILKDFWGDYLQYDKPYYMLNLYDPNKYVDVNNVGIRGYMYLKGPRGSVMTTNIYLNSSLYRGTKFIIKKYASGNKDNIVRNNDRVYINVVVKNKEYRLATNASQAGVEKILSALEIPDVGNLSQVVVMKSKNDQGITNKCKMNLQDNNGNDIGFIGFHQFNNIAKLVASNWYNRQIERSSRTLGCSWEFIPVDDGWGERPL
Sequence of Lethal factor (Bacillus anthracis) (P15917 whole entry, looked up): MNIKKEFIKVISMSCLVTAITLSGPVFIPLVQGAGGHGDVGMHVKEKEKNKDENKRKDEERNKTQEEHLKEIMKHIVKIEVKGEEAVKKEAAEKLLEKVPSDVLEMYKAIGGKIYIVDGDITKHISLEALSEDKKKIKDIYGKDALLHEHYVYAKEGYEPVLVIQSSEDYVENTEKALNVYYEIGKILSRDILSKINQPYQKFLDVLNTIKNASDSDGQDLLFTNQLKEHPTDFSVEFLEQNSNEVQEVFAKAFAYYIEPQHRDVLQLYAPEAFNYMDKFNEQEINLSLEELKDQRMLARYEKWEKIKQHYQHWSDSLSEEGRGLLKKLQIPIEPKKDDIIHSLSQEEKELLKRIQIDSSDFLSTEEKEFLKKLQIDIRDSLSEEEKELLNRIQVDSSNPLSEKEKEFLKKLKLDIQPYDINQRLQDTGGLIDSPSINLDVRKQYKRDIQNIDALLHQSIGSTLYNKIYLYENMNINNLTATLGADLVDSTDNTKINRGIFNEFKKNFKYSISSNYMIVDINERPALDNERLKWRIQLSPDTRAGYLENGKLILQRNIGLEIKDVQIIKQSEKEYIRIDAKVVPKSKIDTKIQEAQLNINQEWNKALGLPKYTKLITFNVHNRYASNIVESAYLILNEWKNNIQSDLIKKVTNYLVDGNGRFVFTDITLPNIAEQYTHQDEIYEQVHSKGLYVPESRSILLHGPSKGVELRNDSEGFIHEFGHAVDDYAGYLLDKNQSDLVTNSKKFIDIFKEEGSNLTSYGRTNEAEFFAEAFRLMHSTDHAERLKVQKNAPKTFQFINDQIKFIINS

Cn1cc(CN(CCO)Cc2cccs2)c(-c2cccc(Cl)c2)n1
inactive: [1] 1.3% | [2] 1.3% | [3] -1.3%

C/C(=N/N1CCN(Cc2cccc3ccccc23)CC1)c1cccnc1
inactive: [1] 6.2% | [2] -0.9% | [3] -4%

Nc1ccc2cn[nH]c2c1
inactive: [1] -8.4% | [2] -2.9% | [3] -16.3%

CC(NC(=O)OCc1ccccc1)C(=O)N1CC(O)CC1C(=O)O (configuration not stated)
inactive: [1] 3.2% | [2] -0.7% | [3] 1.4%

CCOC(=O)COc1ccc2c(=O)c(-c3ccccc3)coc2c1
inactive: [1] -1.6% | [2] 1.3% | [3] 1%

N#Cc1cc2c([nH]c1=O)CCCC2
inactive: [1] -0.1% | [2] -0.6% | [3] 2.6%

c1ccc(CN(CC2=NCCN2)c2ccccc2)cc1
inactive: [1] 5.3% and 2.2% | [2] 1.1% and 0.4% | [3] -3.2% and 1.4%

Cn1c(=O)[nH]c(=O)c2c1nc(Br)n2CCCO
inactive: [1] 2.3% | [2] 0.7% | [3] -5.7%

C[C@@H]1C[C@H]2[C@@H]3C[C@H](F)C4=CC(=O)C=C[C@]4(C)[C@@]3(F)[C@@H](O)C[C@]2(C)[C@@]1(O)C(=O)CO
inactive: [1] 0.3% | [2] 0.4% | [3] 0.5%

N/C(Cc1ccc(Cl)cc1Cl)=N\OC(=O)c1ccc(Br)o1
inactive: [1] -0.8% | [2] -2.5% | [3] -7.4%

CN(C)CCOc1ccccc1Cc1ccccc1
inactive: [1] 19.8% | [2] 1.6% | [3] 3.4%

CC(=O)O[C@H]1CC[C@H]2[C@@H]3CCc4cc(O)ccc4[C@H]3CC[C@]12C
inactive: [1] -3.4% | [2] -0.9% | [3] -2.4%

O=C1CC(c2ccc(OCCCCCOc3ccc(C4CC(=O)NC4=O)cc3)cc2)C(=O)N1 (configuration not stated)
inactive: [1] 2.5% | [2] 1.1% | [3] 2.1%

CCOc1ccc(C(=O)NC(C)C2COc3ccccc3O2)cc1 (configuration not stated)
inactive: [1] -6.8% | [2] -0.6% | [3] -4.7%

COCCCNc1nc2c([nH]1)c(=O)[nH]c(=O)n2C
inactive: [1] 2.6% | [2] 1.1% | [3] 1.3%

O[C@@H](CNC[C@H](O)c1ccccc1)c1ccccc1
inactive: [1] 3.9% | [2] 1.5% | [3] 4.2%

COc1ccc(-c2onc(C)c2-c2ccc(C(=O)OC(C)C)o2)c(O)c1
inactive: [1] 1.1% | [2] 0.9% | [3] 0.9%

COc1ccc(CCN=C(N)C(C)c2ccccc2)cc1OC (configuration not stated)
inactive: [1] -0.2% | [2] 0% | [3] 6.6%

COc1ccc(C(=O)CCN2CCc3cc(OC)c(OC)cc3C2)cc1
inactive: [1] -2.2% | [2] -0.3% | [3] -2.9%

NC(N)=NC(=O)Cc1c(Cl)cccc1Cl
inactive: [1] -3.3% | [2] -1.8% | [3] -3.1%

CCOCCCNCc1cn(-c2ccc(F)cc2F)nc1-c1ccccc1C
inactive: [1] -0.4% | [2] -1.9% | [3] -0.3%

O=C(/C=C/c1ccccc1)NC(=O)c1ccccc1O
inactive: [1] -4.2% | [2] -1.7% | [3] -5.7%

CC(=O)Nc1nnc(S(N)(=O)=O)s1
inactive: [1] 5.4% | [2] -0.3% | [3] -2.6%

COc1ccc(Cc2nc(-c3ccc(Br)cc3)no2)cc1
inactive: [1] -0.7% | [2] -1.6% | [3] -5.8%

CC(C)NCC(O)COc1ccc(CCOCC2CC2)cc1 (configuration not stated)
inactive: [1] -0.9% | [2] -3.6% | [3] 1.3%

Cc1ccccc1-c1nn(-c2ccc(F)cc2F)cc1CNCCN(C)C
inactive: [1] -1.9% | [2] -0.5% | [3] -2.9%

COc1ccc(-c2c(C)c3ccc(OCC(C)=O)cc3oc2=O)cc1
inactive: [1] -3.2% | [2] -0.4% | [3] 1.2%

COc1ccc(/C=C2\CCc3ccccc3C2=O)c(OC)c1OC
inactive: [1] 6.4% | [2] 0.8% | [3] 3.9%

Cc1nc(C2CC(=O)OC23CCCCC3)cs1 (configuration not stated)
inactive: [1] 0.3% | [2] -0.7% | [3] -10.4%

CCCCC[C@H](O)/C=C/[C@@H]1[C@@H](C/C=C\CCCC(=O)O)[C@@H](O)C[C@H]1O
inactive: [1] -2.4% | [2] -1.9% | [3] -1.1%

c1ccc(Nc2ccccn2)nc1
inactive: [1] 2.3% | [2] -2.1% | [3] -4.7%

CN1/C(=C\C=Nc2ccccc2)C(C)(C)c2ccccc21
inactive: [1] -1.1% | [2] 0.8% | [3] -0.6%

COc1ccc(C(=O)Nc2ccccc2C(=O)NC(Cc2c[nH]c3ccccc23)C(=O)O)cc1 (configuration not stated)
inactive: [1] -0.8% | [2] 0.5% | [3] 0%

CCCCC/C=C\C[C@H](O)/C=C/c1cccc(C[C@H](O)CCCCO)n1
inactive: [1] 2.3% | [2] 1.9% | [3] -6.2%

CCn1nc(C(=O)O)c(=O)c2cc3c(cc21)OCO3
inactive: [1] 5.7% | [2] 0.6% | [3] 0.2%

COc1ccc(C(=O)O)cc1F
inactive: [1] -1.9% | [2] -0.6% | [3] -1.1%

OCCN(Cc1nc(-c2ccc3c(c2)OCO3)no1)Cc1cccs1
inactive: [1] 2.4% | [2] 0.4% | [3] 2%

COc1ccc2oc(=O)c(C(=O)Nc3ccccc3-c3ccccc3)cc2c1
inactive: [1] 3.1% | [2] 0.3% | [3] -1.6%

OCCC1CN(Cc2ccccc2-c2ccco2)CCN1C1CCCC1 (configuration not stated)
inactive: [1] 4.4% | [2] 0.5% | [3] 5.3%

CCN(CC)CC(=O)Nc1c(C)cccc1C
inactive: [1] 2.8% and -0.5% | [2] 0.5% and -2.3% | [3] -6.6% and -3.8%

COc1cc(OC)cc(C(C)=O)c1
inactive: [1] -1.9% | [2] -1.3% | [3] -0.1%

Cc1c(OCC(F)(F)F)ccnc1CS(=O)c1nc2ccccc2[nH]1 (configuration not stated)
inactive: [1] -1% | [2] -0.5% | [3] -2.4%

COc1ccc2nc(Nc3nc(CSc4ccc(C)cc4)cc(=O)[nH]3)nc(C)c2c1
inactive: [1] 0.6% | [2] -0.3% | [3] 2%

COc1cc2c(cc1OC)-c1cc(OCc3ccccc3Cl)nc(=O)n1CC2
inactive: [1] -0.4% | [2] 0.1% | [3] 0.1%

COc1cc(NC(=O)COc2ccccc2)c(OC)cc1NC(C)=O
inactive: [1] -2.2% | [2] 1.2% | [3] -8.3%

O=c1n(CCCN2CCN(c3cccc(Cl)c3)CC2)nc2ccccn12
inactive: [1] -5.2% | [2] -0.2% | [3] -1.3%

CSCCC1NC2(C(=O)Nc3ccc(Cl)cc32)[C@@H]2C(=O)N(C3CCCC3)C(=O)[C@H]12 (some centres not stated)
inactive: [1] 0.8% | [2] -1.4% | [3] -11.2%

OC(CCN1CCCC1)(c1ccccc1)C1CCCCC1 (configuration not stated)
inactive: [1] -0.8% | [2] -0.7% | [3] -2.2%

CC(/C=C1\SC(=O)N(CCCC(=O)O)C1=O)=C\c1ccccc1
inactive: [1] 3.5% | [2] 1.3% | [3] -5.6%

Cc1c2c(nc3c(C)cccc13)OC(C)C2 (configuration not stated)
inactive: [1] 2.9% | [2] -2.4% | [3] -4.3%

Cc1cccc(-c2ncc(CN3CCN(CC(C)C)C(CCO)C3)cn2)c1 (configuration not stated)
inactive: [1] 2.6% | [2] 0.9% | [3] 0.4%

Cc1ccc(SCC(=O)Nc2nccs2)cc1
inactive: [1] -4.8% | [2] -0.5% | [3] -5.6%

CCOC(=O)c1cc2c(nc1N)CC(C)(CC)OC2 (configuration not stated)
inactive: [1] 3.5% | [2] 1% | [3] -2.4%

CCc1cc2c3c(c(=O)oc2cc1O)CCCC3
inactive: [1] -1.1% | [2] 2.2% | [3] 4.1%

O=C(O)CCSCCC(=O)O
inactive: [1] 1.3% | [2] -1.1% | [3] -7.4%

Cc1nc(-c2coc3c(CN(C)C)c(O)ccc3c2=O)cs1
inactive: [1] -2.2% | [2] -0.6% | [3] 10.3%

O=c1c(C(c2ccccc2)c2c(O)sc3ccccc3c2=O)c(O)sc2ccccc12
inactive: [1] -0.8% | [2] 1.7% | [3] 2.4%

CN(C)CC/C=C1\c2ccccc2Sc2ccc(Cl)cc21
inactive: [1] -9.1% | [2] -1.1% | [3] 2.3%

Cc1cc(-c2nn(-c3ccccc3F)cc2CN2CCCC(O)C2)c(C)s1 (configuration not stated)
inactive: [1] 3% | [2] 0.2% | [3] -0.9%

CC(C)OC(=O)C1C(=O)CC(C)(O)C(C(=O)OC(C)C)C1c1cccc(O)c1 (configuration not stated)
inactive: [1] 3.9% | [2] -0.2% | [3] -2.7%

CCc1ccc(CN(C)Cc2nc(Cc3ccccc3)no2)nc1
inactive: [1] 1.4% | [2] 0.5% | [3] 1.2%

O=C(CN1C(=O)c2ccccc2C1=O)Nc1cccc([N+](=O)[O-])c1
inactive: [1] -5.7% | [2] -0.9% | [3] -2%

CSCC[C@H](NC(=O)NC1CCCC1)C(=O)O
inactive: [1] 0.9% | [2] 0.2% | [3] -0.2%

Nc1nc(Cl)nc2c1ncn2[C@@H]1O[C@H](CO)[C@@H](O)[C@H]1O
inactive: [1] 3.3% | [2] 0.5% | [3] -6.9%
